# HEK293 viab: counter-screen for SNCA expression inhibitors: cell viability; Potency, µM (titrated, usually from 57.1 µM), inactives show at the top dose activity change, negative = cytotoxicity, actives largely listed as cytotoxic; HEK-293-SNCA-luc viability, GF-AFC fluorescence, 24 h; 150,000 compounds, 0.12% hits; AID 1671193;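 further: 0% = DMSO-treated cells and -100% = medium-only wells without cells; nearly all actives have a fitted effect of over 30% in size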
#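 HEK-293-SNCA-luc cells (1500/well) plated 24 h, then exposed 24 h to a dilution series; GF-AFC added 30 min at 37C, fluorescence 405/540 nm; normalised to medium-only and DMSO wells, Hill fit.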
# NIH3T3 tox: cytotoxic compounds in NIH 3T3 cells. NIH 3T3 viability, CellTiter-Glo ATP luminescence, 48-72 h. Potency, µM (series often up to 96.7 µM), inactives show at the top dose activity change, negative = cytotoxicity, hits mostly inhibitors. 94,000 compounds, 4.3% hits; further: on the % scale 0 is the no-effect control and ±100 the full control effect; nearly all actives have a fitted effect of over 55% in size
#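 ATP-dependent luminescence (CellTiter-Glo) served as the viability signal for NIH 3T3 cells treated with compound for 48 or 72 hr at 37 °C.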
# HEK293 tox: kills HEK 293 cells; HEK 293 viability, ATP luminescence (CellTiter-Glo), 48-72 h; Potency, µM (titrated, usually from 115 µM), without a hit: top-dose activity change, negative = cytotoxicity, actives largely listed as inhibitors; 94,000 compounds, 6.6% hits; AID 1345083; further: on the % scale 0 is the no-effect control and ±100 the full control effect; nearly all actives have a fitted effect of over 60% in size
#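 qHTS cytotoxicity; HEK 293, 250 cells/well; compound pinned; 48 or 72 hr, 37 degree Celsius, 5% CO2, 95% humidity; CellTiter-Glo, 10 min RT; luminescence (ATP).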
# SNCA expr inhib: inhibitors of alpha-synuclein (SNCA) gene expression | Potency, µM (highest dose often 57.2 µM), for the others: at the top dose activity change, negative = inhibition, most hits filed as inhibitors | 140,000 compounds, 0.17% hits | HEK-293 SNCA-luciferase knock-in, luminescence, 24 h;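 further: plate controls were DMSO cells for no effect and cell-free wells for full effect; nearly all actives have a fitted effect of over 45% in size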
# NPR1 antag: antagonists of human natriuretic peptide receptor Npr1; P16066; HEK293 hNpr1 GloSensor cGMP, ANP-stimulated luminescence; Potency, µM (top dose mostly 46.3 µM), inactives show at the top dose activity change, negative = inhibition, most hits filed as inhibitors; 76,000 compounds, 1.6% hits; AID 1347048; calls by dose curve; further: on the % scale 0 is the no-effect control and ±100 the full control effect; nearly all actives have a fitted effect of over 60% in size
#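 HEK293 cells stably expressing human Npr1 and cGMP GloSensor pGS-40F, loaded 2 h with 2% GloSensor reagent, given compound 30 min at room temperature. Luminescence read before and 20 min after 0.1 nM hNppA.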
# FLuc inh-1: Photinus pyralis luciferase inhibition | P08659 | purified P. pyralis luciferase, luminescence, biochemical | Potency, µM (titrated, usually from 115 µM), usual class: inhibitors | 76,000 compounds, 2.5% hits | AID 1347043; further: on the % scale 0 is the no-effect control and ±100 the full control effect; nearly all actives have a fitted effect of over 65% in size
# Target sequence (P08659 whole entry, looked up): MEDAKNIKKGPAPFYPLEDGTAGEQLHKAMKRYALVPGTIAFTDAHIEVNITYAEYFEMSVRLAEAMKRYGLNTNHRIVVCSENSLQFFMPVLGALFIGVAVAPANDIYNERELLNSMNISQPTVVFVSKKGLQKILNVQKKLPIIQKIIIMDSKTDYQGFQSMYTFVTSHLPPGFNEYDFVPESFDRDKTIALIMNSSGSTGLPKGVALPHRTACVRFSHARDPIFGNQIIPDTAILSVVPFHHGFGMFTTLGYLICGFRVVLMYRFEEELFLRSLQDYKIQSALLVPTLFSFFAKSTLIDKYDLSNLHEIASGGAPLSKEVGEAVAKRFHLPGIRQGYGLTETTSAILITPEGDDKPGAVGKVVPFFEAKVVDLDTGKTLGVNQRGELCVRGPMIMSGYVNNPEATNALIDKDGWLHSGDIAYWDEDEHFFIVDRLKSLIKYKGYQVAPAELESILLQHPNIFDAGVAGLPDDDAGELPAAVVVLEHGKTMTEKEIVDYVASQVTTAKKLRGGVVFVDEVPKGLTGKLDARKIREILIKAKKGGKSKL
#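 Biochemical qHTS: compound (6-point titration) added to 10uM D-luciferin plus 10uM ATP in Tris acetate pH 7.5 buffer with Mg, Tween-20 and BSA, then purified enzyme at 10nM; light output imaged.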
# FLuc SDR -ATP: stabilizes firefly luciferase without ATP; shares compounds with FLuc inh-1; Purified FLuc-C-HiBiT, Nano-Glo HiBiT luminescence, no ATP; Potency, µM (series often up to 32.7 µM), for inactives: at the top dose activation (signal gain), usual class: activators; 1,300 compounds, 7.8% hits; AID 1963318; further: nearly all actives have a fitted effect of over 55% in size
# FLuc SDR ATP: stabilizes firefly luciferase with ATP present; shares compounds with FLuc inh-1; AID 1963319; purified FLuc-C-HiBiT + ATP, HiBiT complementation luminescence; 1,300 compounds, 8.7% hits; Potency, µM (doses to about 32.7 µM), without a hit: at the highest dose activation (gain of signal), most hits filed as activators;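 further: signal reports ligand binding via conformational change of the enzyme rather than luciferase catalysis; % of control where 0% means no effect; nearly all actives have a fitted effect of over 55% in size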
# FLuc inh-2: blocks firefly luciferase enzymatic activity; shares compounds with FLuc inh-1; purified FLuc-C-HiBiT enzyme, luciferin luminescence; Potency, µM (highest dose often 32.7 µM), without a hit: top-dose activity change, negative = inhibition, hits mostly inhibitors; 1,300 compounds, 42% hits; AID 1963320; further: on the % scale 0 is the no-effect control and ±100 the full control effect; nearly all actives have a fitted effect of over 70% in size
# The depositor's hits bear a star; i = inactive; ? = inconclusive; nt = no result shown; [ ] = another dose, or the depositor's remark. Sampled rows, rich in hits. Any-hit rate of the full collection: about 7.4%. Unless noted, the call rests on the fitted dose curve; in most records, active means well fitted curve in the direction sought with a large enough effect; inconclusive means small, poorly fitted or top-dose-only effect, or another doubt; inactive means no such curve, though single readings can be large; an effect the other way counts as inactive or inconclusive. Potency means the concentration at half of the fitted maximal effect.
SMILES,HEK293 viab,NIH3T3 tox,HEK293 tox,SNCA expr inhib,NPR1 antag,FLuc inh-1,FLuc SDR -ATP,FLuc SDR ATP,FLuc inh-2
CCCC(=O)N1Cc2ccccc2CC2(CCN(CC3CCOCC3)CC2)C1,9%,-1%,-7%,-3%,nt,nt,nt,nt,nt
CCCNC(=O)N1CCC2(CCCN(Cc3cccc(F)c3F)C2=O)C1 (stereo not given),6%,i,i,-7%,5%,i,nt,nt,nt
COc1ccc(CN2CCNc3cc(Nc4ccccc4)ncc3C2)cn1,?,56µM*,112µM*,-6%[87.6 µM],-16%[70.6 µM],5µM*,22%[49.3 µM],16%[49.3 µM],?
COc1ccc(C(=O)NC2CCCN(c3cc(-c4ccc(Cl)cc4)[nH]n3)C2)cc1OC (stereo not given),-8%,?,35µM*,24%,-19%,4µM*,26%,14%,6.2µM*
O=C(O)c1cccc2c1CCN2C(=O)c1ccccc1,2%,-7%,-26%,43%,-28%,2.5µM*,15%,?,3.9µM*
Cc1ccc(Cl)cc1-n1ncc2c(N3CCC(C)CC3)ncnc21,-8%,nt,nt,15%,nt,nt,13%,8%,-8%
COc1ccccc1-c1cccc(C(=O)N2CCC[C@H]2C(=O)NC(C)C)c1,6%[12.5 µM],-31%,-4%,-1%,nt,nt,nt,nt,nt
c1ccc(Nc2cc3c(cn2)CN(Cc2ccsc2)CCN3)cc1,?,56µM*,?,27%[87.6 µM],-25%[70.6 µM],10µM*,19%[49.3 µM],15%[49.3 µM],14µM*
Cc1nnc(-c2cc(-c3ccc(CO)cc3)ccn2)n1CCc1ccccc1,5%[87.6 µM],-24%[138 µM],?,?,4%[70.6 µM],i,nt,nt,nt
Cc1ccc(CN2CCN3C(=O)N(C4CCOCC4)C[C@H]3C2)cc1,0%[87.6 µM],2%[138 µM],-11%[172 µM],1%[87.6 µM],3%[70.6 µM],i,nt,nt,nt
CN(C)C[C@@H]1CN(Cc2ccccn2)C[C@H]1NC(=O)c1n[nH]c2ccccc12,-3%,-17%,?,-9%,-3%,i,nt,nt,nt
CNC(=O)c1cc(-c2cccnc2)cc2c1OCCN2Cc1cccnc1,-1%[87.6 µM],?,5%[172 µM],3%[87.6 µM],8%[70.6 µM],i,nt,nt,nt
CN(C)c1ccc(NC(=O)c2ccc3c(c2)N(C)C2CCCCN2C3=O)cc1 (stereo not given),-27%[12.5 µM],?,?,87%,-10%,2.8µM*,14%,17%,?
Cc1cc(-c2cc3c(cn2)CN(Cc2nccn2C)CCN3)ccn1,nt,nt,nt,nt,nt,nt,18%[49.3 µM],13%[49.3 µM],?
Clc1ccc(N2CCN(c3ncnc4c3cnn4-c3ccccc3)CC2)cc1Cl,2%,nt,nt,37%,nt,nt,nt,nt,nt
COc1ccc(C(=O)N2CCCCCCN(C)C(=O)[C@@H]3CCC[C@@H]32)c(OC)n1,8%,3%,-13%,-4%,6%,i,nt,nt,nt
C#CCNC(=O)[C@@H]1Cc2cn(CC#CC)c3cccc(c23)[C@H](CC(C)C)N1,0%[87.6 µM],?,?,-17%[87.6 µM],-2%[70.6 µM],i,nt,nt,nt
O=S1(=O)CCN(c2cccc(-c3nc(C4CCOC4)no3)c2)CC1 (stereo not given),3%,2%,2%,-20%,5%,i,nt,nt,nt
Cn1ncc2c(C(=O)NCc3ccc4c(c3)OCO4)cc(-c3ccc(Cl)cc3)nc21,-15%,-6%,1%,99%,nt,nt,nt,nt,nt
COc1ccc(-c2nnc(SC(C)C(=O)O)o2)cc1 (stereo not given),14%,nt,nt,11%,nt,nt,?,?,?
Cc1ccc(-c2cn3c(n2)CO[C@@H](CNCc2ccc(S(C)(=O)=O)cc2)C3)cc1,2%[87.6 µM],-28%[174 µM],?,42%[87.6 µM],-21%[70.6 µM],?,nt,nt,nt
O=C(C1CCC1)N1CCN(Cc2ccc(=O)n(CC3CC3)c2)CC1,4%,-22%,-20%,-7%,1%,i,nt,nt,nt
CCNC(=O)C1C(c2cccc(NC(=O)c3ccc(C)cc3)c2)OC(=O)N1Cc1ccc(F)cc1 (stereo not given),-8%,?,?,167%,11µM*,2.2µM*,17%,1.6µM*,1.8µM*
O=C1NC2(CCN(C(=O)c3ccccn3)CC2)Oc2ccccc21,6%[87.6 µM],1%[138 µM],-5%[172 µM],-22%[87.6 µM],0%[70.6 µM],i,nt,nt,nt
Cc1cc(F)ccc1-c1[nH]nc2ncc(-c3cn[nH]c3)nc12,-35%[87.6 µM],?,?,?,-16%[70.6 µM],i,nt,nt,nt
SMILES,HEK293 viab,NIH3T3 tox,HEK293 tox,SNCA expr inhib,NPR1 antag,FLuc inh-1,FLuc SDR -ATP,FLuc SDR ATP,FLuc inh-2
Cc1noc2c(N3CC(O)C3)cc(-c3ccsc3)nc12,9%[87.6 µM],?,-28%[230 µM],-2%[87.6 µM],0%[70.6 µM],i,nt,nt,nt
COc1ccc(-c2cc(N3CCCC(NC(=O)c4cccc(C(F)(F)F)c4)C3)n[nH]2)cc1 (stereo not given),?,?,?,?,-18%,i,nt,nt,nt
O=C(NCCc1ccccc1Cl)c1ccc2c(c1)nc1n2CCCCC1,-3%,nt,nt,-74%,nt,nt,3.9µM*,?,1.1µM*
CCc1nc2c(c(-c3ccc(Cl)cc3)n1)CN(Cc1ccccn1)CC2,6%,-20%,0%,5%,2%,i,nt,nt,nt
Cc1ccc(Nc2ncnc3c2nc2n3CCCC2)c(Br)c1,-6%,nt,nt,?,nt,nt,?,?,5µM*
CCN1CCN(c2ncnc3c2cnn3-c2ccc(F)cc2)CC1,8%,nt,nt,181%,nt,nt,nt,nt,nt
CC1=C[C@@H](CNC(=O)c2cccnc2)[C@H](C(C)C)C[C@H]1Cc1nc2ccc(F)cc2[nH]1,-24%[87.6 µM],?,?,?,-4%[70.6 µM],i,nt,nt,nt
OCC1CCN(c2ncnc3c2cnn3-c2ccccc2)CC1,nt,nt,nt,nt,nt,nt,21%,17%,?
CCCn1c(C)c(CC(=O)NCC2CCCOC2)c2c1CC(C)(C)CC2=O (stereo not given),-13%,0%,i,-18%,3%,i,nt,nt,nt
Cc1ccc(C(=O)Nc2cccc(C(=O)O)c2)cc1S(=O)(=O)N1CCCC1,11%,nt,nt,-59%,nt,nt,?,0.078µM*,0.088µM*
